From PubChem BioAssay (EPA / NIEHS)
Values joined by “and” are separate entries in the source; they are usually repeats but may differ in a detail not shown here. Identical values can stand only once. More than one record can exist for a structure, and the calls need not agree. Active and inactive are the calls of the source. The calls were made as follows: active = hit-call score of the fitted dose curve at least 0.9, where 1 is the maximum; inactive = score below 0.9.

Test: ATG_DR4_LXR_CIS: Attagene CIS-FACTORIAL HepG2 Assay for human Liver X Receptor (LXR), DR4 submotif (AID 2282929)
Details: HepG2 Attagene DR4 cis-reporter, mRNA transcription; actives raise or lower the signal
Experimental: ATG_CIS is a cell-based, multiplexed-readout assay that uses HepG2, a human liver cell line, with measurements taken at 24 hours after chemical dosing in a 24-well plate.ATG_DR4_LXR_CIS is one of 52 assay component(s) measured or calculated from the ATG_CIS assay. It is designed to make measurements of mRNA induction, a form of inducible reporter, as detected with fluorescence intensity signals by Reverse transcription polymerase chain reaction (RT-PCR) and Capillary electrophoresis technology.Data from the assay component ATG_DR4_LXR_CIS was analyzed into 1 assay endpoint. This assay endpoint, ATG_DR4_LXR_CIS, was analyzed with bidirectional fitting relative to DMSO as the negative control and baseline of activity. Using a type of inducible reporter, measures of mRNA for gain or loss-of-signal activity can be used to understand the reporter gene at the transcription factor-level as they relate to the gene NR1H2 and NR1H3. Furthermore, this assay endpoint can be referred to as a primary readout, because this assay has produced multiple assay endpoints where this one serves a reporter gene function. To generalize the intended target to other relatable targets, this assay endpoint is annotated to the nuclear receptor intended target family, where the subfamily is non-steroidal.
Human liver HepG2 cells are transiently transfected with multiple reporter transcription units (MRTUs) in 6-well plates using FuGene 6 reagent (Roche; 3 ml FuGene/1 mg DNA). The MRTU constructs are regulated by a cis-regulating element (promoter). […] A major difference between the CIS and TRANS system is that in CIS activities of endogenous TFs are measured, whereas the TRANS assay evaluates changes in activities of exogenous, chimeric NR-Gal4 proteins. […] At the end of 24 hour incubation, total RNA was isolated using TriZol reagent (Invitrogen). The isolated RNA is then reverse-transcribed using oligo(dT) primer and Mo-MLV reverse transcriptase (Invitrogen) with DNAse I (Ambion) treatment for 30 min. The one-tenth of the produced cDNA was amplified by PCR using Taq DNA polymerase (Invitrogen) and two reporter sequence-specific primers. The PCR products were fluorescently labeled by primer extension with 6-arboxyfluorescein (6-FAM) 5'-labeled reporter sequence-specific primer (2 min at 95 C, 20 s at 68 C and 10 min at 72 C) and these products were digested with 5U of HpaI (New England Biolabs) for 2h at 37 C. The fragments were purified using Qiaquick PCR columns (Qiagen), analyzed on an ABI 3130xL genetic analyzer (Applied Biosystems) with peak positions identified by using a set of X-rhodamine (ROX)-labeled MapMarker1000 molecular weight standards (BioVentures). The raw capillary electrophoresis data was processed using Attagraph software (Attagene).
With CC(CCO)CC(C)(C)C (stereo not given) the outcome was “inactive”.
For CC(C)OB(OC(C)C)OC(C)C, the outcome was “inactive”.
In the case of CCCCCC1C(=O)CCC1CC(=O)OC (stereo not given), the outcome is reported as “inactive”.
For CC(=O)C1=C(C)[C@@H]2C[C@@]3(C1)[C@H](C)CC[C@H]3C2(C)C, the AC50 was 58.8 µM (active).
In the case of O=S1(=O)CC(Cl)(Cl)C(Cl)(Cl)C1, the AC50 is reported as 2.41 µM (active).
For c1ccc2c(c1)-c1ccc3ccc4cccc5cc-2c1c3c45, the outcome was “inactive”.
For CCO[Si](CC)(OCC)OCC, the AC50 was 155 µM (active).
For C=COCC1CCC(COC=C)CC1 (stereo not given), the outcome was “inactive”.
In the case of CCC(C)(C)C1CCC(OC)CC1 (stereo not given), the outcome is reported as “inactive”.
For [Cl][Dy]([Cl])[Cl], the outcome was “inactive”.
In the case of CCOC(=O)CC(C)C, the outcome is reported as “inactive”.
In the case of Cc1ccc(C(C)(C)O)cc1, the outcome is reported as “inactive”.
In the case of CCCCC1CCCCC(=O)O1 (stereo not given), the outcome is reported as “inactive”.
With O=C(O)c1cc2ccccc2cc1O the outcome was “inactive”.
In the case of CCNC(=S)NCC, the outcome is reported as “inactive”.
In the case of CC(C)N(c1ccccc1)C(C)C, the outcome is reported as “inactive”.
In the case of C#C[C@]1(O)CC[C@H]2[C@@H]3CCc4cc(O)ccc4[C@H]3CC[C@@]21C, the outcome is reported as “inactive” and the AC50 is reported as 100 µM (active) and 34 µM (active).
With NC(N)=S the outcome was “inactive”.
For CC(C)N1C(=O)c2ccccc2C1=O, the outcome was “inactive”.
In the case of Cc1cccc(O)c1, the outcome is reported as “inactive”.
With CC(C)(CO)CO the outcome was “inactive”.
With CCCCOCCOCCOCCO the outcome was “inactive”.
For CC(=O)C1C(=O)C=C(C)OC1=O (stereo not given), the outcome was “inactive”.
For Cc1ccccc1S, the AC50 was 75.5 µM (active).
For CCCCOCC(C)OCC(C)O (stereo not given), the outcome was “inactive”.
With CCCCOCCOC(=O)c1ccccc1C(=O)OCCOCCCC the AC50 was 55.8 µM (active).
In the case of CCCOC(=O)CC, the outcome is reported as “inactive”.
With CCCCCCC(O)CCOC(C)=O (stereo not given) the outcome was “inactive”.
For CC(=O)CCc1ccc(O)cc1, the outcome was “inactive”.
With OCC=Cc1ccccc1 the outcome was “inactive”.
For Cc1cc(O)c(C)c(C)c1O, the outcome was “inactive”.
With O=C(O)CS the outcome was “inactive”.
For C=C(C)CCCC(C)CCO (stereo not given), the outcome was “inactive”.
In the case of [Na+], the outcome is reported as “inactive”.
For CCOC(=O)CC1(C)OCC(C)O1 (stereo not given), the outcome was “inactive”.
With O=C1CCCCCCCCCCCC(=O)OCCO1 the outcome was “inactive”.
In the case of CCCCCCCCOS(=O)(=O)O, the outcome is reported as “inactive”.
In the case of CC1(C)CC(=O)CC(C)(C)N1, the outcome is reported as “inactive”.
With C/C=C(\C)C(=O)OC/C=C(\C)CCC=C(C)C the outcome was “inactive”.
